Hit rate of the full screen: of about 53,000 sequences, about 3,700 (7%) were called active.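 How the source made its calls: active means gene knockdowns whose robust z-score for IL-1 alpha signal is at least 2 or at most -2, so actives lie on both sides; inactive means the rest.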 The full list was thinned out, with actives kept by preference.

This experiment is described as follows: Components of the Cytosolic LPS Sensing Pathway: Gene Identification via Genome-wide siRNA Screen.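 Further: robust z of the log signal after scaling to non-targeting control siRNA wells of the plate.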 As to conditions: RAW264.7 macrophages, IL-1a HTRF, actives lie on both sides, screened at 100 nM (by protocol), cells primed 5 h with Pam3CSK4 first. The essentials:
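Three distinct siRNAs per gene were tested singly at 100 nM in RAW264.7 macrophages. Following Pam3CSK4 priming and 24 hour LipidA transfection, IL-1a secretion was read by HTRF.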
Turning to CCUUUUGAGAGCUCCAGAUTT against Ptrh1, the z-score is -0.273 (inactive).
The figure for GGAAUUUCAUGGCAAGGGUTT against Fmc1 is 0.652 (inactive); for GGACUAAAUGGUCAAGAUUTT against Rbm8a it is -2.74 (active); for GCAGUGCUCUUUAGCAUAATT against Zfp689 it is 1.01 (inactive).
The figure for CCAGAAAAAAGAUUGUACATT against Hesx1 is -0.43 (inactive); for GCAAAGCCCUAUUCCUAAUTT against Vmn2r42 it is 1.21 (inactive).
To GGGAGAGUGUUUGUUCAUUTT against Dusp1 belongs -0.082 (inactive); to CCCUUGUCUAAAAUAUACATT against Zfp941, -0.387 (inactive).
In the case of GGAUAGAGCACAGAUCCAGTT against St8sia5, the z-score is 2.38 (active).
To CCUUGCACGACAUUUUACUTT against Idnk belongs 0.313 (inactive); to GCUGUACAGUCAAUACCUGTT against Abhd17a, 1.2 (inactive).
To GCUCUUAAAACCCACCUGATT against Gzf1 belongs -1.97 (inactive); to GGAUUAUGUAGAGGCCCAATT against Gngt2, -2.63 (active).
As to GGUUACAUAUCAGUUGAAATT against Slc35a3, the z-score is 0.032 (inactive).
To CUGUAUGUUAUCUCUACACTT against Olfr1513 belongs 0.469 (inactive).
Regarding GCCACCAAGUACUUUGGUUTT against Vmn1r76, the z-score was 1.34 (inactive).
The figure for GGACAUGGAACUGGAUGAATT against Ciita is -2.49 (active).
The figure for GCAAACCUCAAUCUUGAAATT against Kif15 is 0.297 (inactive); for GCACAAAUUUGGUAGUGUUTT against Nup50 it is -1.53 (inactive); for GGAAUACUCCAGUAUCUCCTT against 9130401M01Rik it is -0.753 (inactive).
To AGUCAAGACCCAUAGAAAATT against Ociad2 belongs -1.87 (inactive).
Consider GCGGUUCCAAGAUUGUUGUTT against Armc8, for which the z-score was 0.109 (inactive).
Regarding GCCUACAAUCGAGACAGUUTT against Sgca, the z-score was 1.15 (inactive).
Regarding GGAGAAAACACAAUGUCUUTT against Limd1, the z-score was 0.441 (inactive).
As for GAUUUUUCAAAUCUUUGGCTT against Plac8, the z-score was -1.52 (inactive).
The figure for CCCUUUUGUUUAGCUGAUCTT against Glrp1 is -2.14 (active).
The figure for GGACGACAACGACAUCAUGTT against Sfrp2 is 0.475 (inactive); for GGAAAUCCUUGACUACAUUTT against Cyp2b19 it is 0.31 (inactive); for GCCACUCUAGCUCGUAUUGTT against Des it is 0.896 (inactive).
The figure for GGACACUUCCAAACUGACCTT against Tiparp is -1.43 (inactive); for GCUUGACUUUGAAAGUCCATT against Gm11733 it is -1.54 (inactive); for GGAAGGAACCGUUCUAUAATT against Serpinc1 it is 0.221 (inactive).
As to CCCAAUCGGUUAAUUGUUGTT against Vcp, the z-score is -2.37 (active).
The figure for CCAUGUGACAAAGCCUACCTT against Fam131b is 0.845 (inactive); for GGCCUAUGUCAGCACUUUATT against Eif3f it is -0.113 (inactive).
To GCACGUCAGAAUCUCCAGATT against Pln belongs -0.669 (inactive); to CUCCUUGUCUACCUGAAUATT against Vmn1r213, -1.44 (inactive); to CCAUUCUCUUUACCUCAAUTT against Rdh12, -0.161 (inactive).
Take GGUCAUCUCAGUACUACAATT against Dgat2: the z-score was 0.251 (inactive).
The figure for GGAAAUAUCCAAGAAUCCCTT against Bbs4 is -0.0724 (inactive).
The figure for GGAAGACCUUCAGAGAGAATT against Ell2 is 4.25 (active).
To CGGCUCUUCAAUAGAGCCUTT against Olfr123 belongs -0.265 (inactive); to GGCUCUGCCAUUUUCCCUUTT against F12, -1.24 (inactive); to CCUCUGCUUUGUUACUUCCTT against Olfr1431, -0.287 (inactive).
In the case of GGAUACCUGAAAAUUGAUATT against Npr1, the z-score is -0.667 (inactive).
In the case of CCGUCCGAUGAAAAACAGGTT against Prm1, the z-score was -0.128 (inactive).
To GGCUUUUUUGCCAUUGCUATT against Wnt9b belongs 0.19 (inactive); to GCUUGUAAAUGGAACGACATT against 0610012G03Rik, -0.69 (inactive); to CCUCUCAGAUGGUAUAUAATT against Olfr520, -2.14 (active).
To GCAGUAAGCUUUUGCUAAATT against Zfp334 belongs 1.26 (inactive); to GCCUAAGUUCUAGCAAAAUTT against Spata31d1d, 0.514 (inactive); to CCAGUAGCACGUGUUAUUUTT against Rbmy, 0.0944 (inactive).
The figure for GGAUGUGAAAUUCAAGCUUTT against Dhx34 is -0.457 (inactive); for GGUGAUGCUUCUUGGAGACTT against Rab37 it is -0.59 (inactive); for GGAGGAAAAUGAUGGAGAGTT against Lysmd1 it is 2.28 (active).
Regarding GCUCAUGUCUUAUUUGGAUTT against Klhl15, the z-score is -0.393 (inactive).
To CCUAGUGUGUUAAUUGUAATT against Ric1 belongs -1.28 (inactive); to GCUAAGGUCUUACUCCUGGTT against Cdca4, 1.13 (inactive); to “CCUGGUAAUCACAAUUUCGTT against Tor1b”, -0.655 (inactive).
On to GGACCAGUUAAAGUGGCAGTT against Oas1e, for which the z-score is -0.00736 (inactive).
The figure for UGGUUGUAUUAUUCUGUUGTT against Defb38 is 0.188 (inactive); for CCAAAACAACCACAAGUAGTT against Zfp385c it is -2.96 (active).
To GCCAAUACACGUCUACUGATT against Gm1553 belongs -0.0632 (inactive); to GCGGAUGCAAAUCGAUGAATT against Cep135, -0.507 (inactive).
On to GGCUCAAAUACAGGAAAUUTT against Tmem45b, for which the z-score is 0.498 (inactive).
The figure for GGAAAUGAAUGGAAAUAGUTT against Ino80c is -0.192 (inactive); for GGAUUUAUGGCAAGUUUCUTT against Ppp2r5e it is 0.00387 (inactive).
The figure for GCCUCUCUGGUGAACUUAGTT against Ccar1 is 0.0406 (inactive).
The figure for GGGAAUUUGGGCAUGAUCATT against Olfr44 is -2.02 (active); for GGCCAUUUACUUGAAGAACTT against Lpin3 it is -0.0508 (inactive).
On to GCUUGGGUCAUAGGGAUGATT against Olfr1288, for which the z-score was -0.371 (inactive).
The figure for GGAUGUCUGACUCAGGUCUTT against Olfr829 is 0.0622 (inactive); for GCAUCCUGAGCAGUGAUAUTT against Taar7b it is -1.75 (inactive); for GGCCCACGUCCUGUACAUUTT against Tdrd1 it is 3.38 (active).
For the sequence GGGUUCAAAUAGUUUACCUTT against Tmem33, the z-score was 0.156 (inactive).
To GGCACAUGAGACAGCUUUUTT against Tmem160 belongs 0.0311 (inactive).
The figure for GAUACCAAGCUAAAAGAUCTT against Ear10 is 0.0579 (inactive).
To GCUGUCAGAAAUCUUCGACTT against E2f4 belongs 2.65 (active).
As for GGAAGAUGUAUUCUUCUCCTT against Gemin4, the z-score was 0.499 (inactive).
To GGAAAUAAAUGGCAGCAUGTT against H2-T3 belongs 1.47 (inactive).
Take GGAAACCUGAUGAUCUUUUTT against Olfr421-ps1: the z-score was -1.27 (inactive).
To GGGUCAUUUCCUAUGCAGGTT against Olfr866 belongs -1.24 (inactive); to GGAGACUGUCAGAAAGUUATT against Olfr1164, -0.769 (inactive).
To CCUUUCAUACCUUAGGUUATT against Slc25a44 belongs -0.42 (inactive); to CCACCACAGCUGAAGUCAGTT against Fen1, -1.08 (inactive).
The figure for CUUGUCAAGUGAUGAAAUGTT against Xlr is -0.546 (inactive).
GGAAGUAGGAUGAUGUUGGTT against Hmga1: the z-score was -2.08 (active).
The figure for GGCAUUUUCGUAUAGUUACTT against B3gnt9 is 0.81 (inactive).
To GGCUACAUGAGCUGGAGAATT against Insr belongs 2.71 (active).
CCCAUGAUGCCAUCUUUAATT against 2410002F23Rik: the z-score was -1.03 (inactive).
To GCUAAACAUAAAAAUCGACTT against Garre1 belongs -1.27 (inactive); to GCCACGAAAAGAAGAGAAUTT against Vpreb2, 1.08 (inactive).
To GGAGGUCAAAGUAAACUGGTT against Tial1 belongs 2.2 (active); to GGUUGGAUACUCGUCUUCATT against Olfr421-ps1, 1.16 (inactive).
The figure for GGUGAUCAACAAUGGCAAUTT against Clec4a3 is 1.26 (inactive); for GGAGCUGGUGGAUCUGAAGTT against Ubfd1 it is 1.26 (inactive).
As for GGGAGUAGAGAUCAAAGGCTT against Cfb, the z-score was -0.0723 (inactive).
To GGUCACUGAAUUGUCAAUCTT against Polr3h belongs 0.773 (inactive); to GGCUCAGUGAAGGCAAGUUTT against Hspb2, 2.56 (active); to GCUUCAGCUCUGAUUAACGTT against Alox8, -0.233 (inactive).
The figure for GGGAAUUUAUGCAUUAGCATT against Kif2a is 0.111 (inactive); for GGUAACACAGAAGAAAUCUTT against Higd1a it is -0.0444 (inactive); for GCUGGAAAUGACACUGCCUTT against C1qtnf7 it is 1.45 (inactive).
In the case of CCAAGUCCCUUUGUGGUGUTT against Twnk, the z-score is -0.749 (inactive).
To GGACCAUUCUUGCGUUCGUTT against Cacng7 belongs 1.66 (inactive); to GGCCUUGUAUGAAUUAUUUTT against Sqle, 2.18 (active).
To CCGUUUAUUUAUCAGCUGGTT against Spsb4 belongs -1.18 (inactive).
